Screening data deposited in PubChem BioAssay by National Center for Advancing Translational Sciences (NCATS).
Shown are actives, neighbours in structure and some others; about 1.4% of the full set was active somewhere.
Akt phos inh: HTS Assay for Inhibitors of Akt Phophorylation: Primary Screen; Neuro2A IGF-stimulated pAkt S473 HTRF, 20 min; hits give low values; activity change, % for hits at 50 µM; 360,000 compounds, 0.32% hits; in the data active means activity change below about -80%; inconclusive means mostly about -51% to -80%; further: on the % scale 0 is the no-effect control and ±100 the full control effect
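Single-point screen (50 µM final compound) in Neuro2A cells stimulated 20 min with 6 nM IGF at 37 deg C. After lysis, Ser473-phosphorylated Akt read by HTRF (ex 330 nm, em 615/665 nm) as the 665/615 ratio.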
S-ASM inh: Inhibitors of Secretory Acid Sphingomyelinase (S-ASM): qHTS | Sphingomyelin phosphodiesterase (Homo sapiens), P17405 | placental ASM, HMU-PC fluorogenic substrate, 60 min | Potency, µM (top dose mostly 57.5 µM), inactives show at the top dose activity change, negative = inhibition, most hits filed as inhibitors | 340,000 compounds, 0.006% hits | AID 504937, 2011; further: potency means the concentration at half of the fitted maximal effect
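Human placenta-derived ASM preincubated with compound 10 min at room temperature, then reacted with 9 uM (final) fluorogenic HMU-PC substrate for 60 min at 37 C. Stop solution raises pH to 10; fluorescence read at Ex 386/Em 447 nm.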
ALOX12 inh: Primary qHTS assay for inhibitors of human arachidonate 12S-lipoxygenase (ALOX12): Round 2. Potency, µM (doses to about 108 µM), without a hit: at the top dose activity change, negative = inhibition, usual class: inhibitors. purified 12hLO, xylenol orange hydroperoxide absorbance. 580,000 compounds, 1.1% hits; further: potency means the concentration at half of the fitted maximal effect; on the % scale 0 is the no-effect control and ±100 the full control effect
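Purified human 12hLO at 150 nM in 25 mM Hepes, 0.01% Triton X-100, pH 7.0, preincubated 15 min at room temperature with compound. Reaction started with 40 uM arachidonic acid, 30 min at room temperature. Hydroperoxide measured by Fe-xylenol orange, 573/405 nm absorbance ratio.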
Vif-A3G inh: qHTS for Inhibitors of Vif-A3G Interactions: qHTS | 410,000 compounds, 0.076% hits | HeLa A3G-eYFP + Vif (tagged APOBEC3G with the HIV-1 protein that degrades it), YFP fluorescence, overnight | Potency, µM (highest dose often 46.1 µM), inactives show top-dose activity, negative = active, actives largely listed as inhibitors | DNA dC->dU-editing enzyme APOBEC-3G (Homo sapiens), Q9HC16; further: potency means the concentration at half of the fitted maximal effect; on the % scale 0 is the no-effect control and ±100 the full control effect; nearly all actives have a fitted effect of over 60% in size
Target sequence (Q9HC16 whole entry, looked up): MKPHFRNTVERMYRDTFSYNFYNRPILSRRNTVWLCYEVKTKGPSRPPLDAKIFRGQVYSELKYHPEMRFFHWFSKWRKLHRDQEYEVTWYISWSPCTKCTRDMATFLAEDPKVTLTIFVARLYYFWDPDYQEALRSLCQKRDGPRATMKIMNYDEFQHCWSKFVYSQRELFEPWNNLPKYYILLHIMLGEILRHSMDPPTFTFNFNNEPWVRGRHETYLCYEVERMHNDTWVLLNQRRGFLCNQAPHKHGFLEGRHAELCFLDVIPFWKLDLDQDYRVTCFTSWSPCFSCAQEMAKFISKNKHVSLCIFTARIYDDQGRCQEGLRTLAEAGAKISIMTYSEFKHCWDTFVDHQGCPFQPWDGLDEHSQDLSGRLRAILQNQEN
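HeLa cells stably expressing Vif and C-terminally eYFP-tagged A3G, seeded overnight at 37 deg C, then exposed to compound by pintool overnight at 37 deg C. Rise in yellow fluorescence (Ex 488/Em 500-530, Acumen) marks blocked Vif-driven A3G degradation.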
Vif-APOBEC3F blk: qHTS for Inhibitors of Vif-A3F Interactions: qHTS; 390,000 compounds, 0.2% hits; Potency, µM (series often up to 46.1 µM), inactives show at the highest dose activity, negative = active; HeLa A3F-eYFP + Vif (tagged APOBEC3F with the HIV-1 protein that degrades it), YFP fluorescence increase; further: potency means the concentration at half of the fitted maximal effect; % of control where 0% means no effect; nearly all actives have a fitted effect of over 65% in size
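Fluorescence increase (Ex 488/Em 500-530) after overnight compound treatment at 37 deg C flags inhibition of Vif-driven A3F-eYFP loss in stable HeLa A3F-eYFP/Vif cells seeded overnight beforehand.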
TSG101-PTAP inh: qHTS Assay for Iinhibitors of HIV-1 Budding by Blocking the Interaction of PTAP/TSG101; Fluorescence polarization, FITC-PTAP peptide / Tsg101 binding; Potency, µM (highest dose often 115 µM), for inactives: top-dose activity change, negative = inhibition, hits mostly inhibitors; 340,000 tested, under 10 active; active means well fitted inhibition curve with a large enough effect in the main read-out, with a control signal flat, not every such curve was filed as active; inconclusive means small, poorly fitted or top-dose-only effect, or effect the other way, or a change in a side signal; inactive means no such curve, though single readings can be large or run the other way; further: potency means the concentration at half of the fitted maximal effect; % of control where 0% means no effect
Target sequence (Q99816 whole entry, looked up): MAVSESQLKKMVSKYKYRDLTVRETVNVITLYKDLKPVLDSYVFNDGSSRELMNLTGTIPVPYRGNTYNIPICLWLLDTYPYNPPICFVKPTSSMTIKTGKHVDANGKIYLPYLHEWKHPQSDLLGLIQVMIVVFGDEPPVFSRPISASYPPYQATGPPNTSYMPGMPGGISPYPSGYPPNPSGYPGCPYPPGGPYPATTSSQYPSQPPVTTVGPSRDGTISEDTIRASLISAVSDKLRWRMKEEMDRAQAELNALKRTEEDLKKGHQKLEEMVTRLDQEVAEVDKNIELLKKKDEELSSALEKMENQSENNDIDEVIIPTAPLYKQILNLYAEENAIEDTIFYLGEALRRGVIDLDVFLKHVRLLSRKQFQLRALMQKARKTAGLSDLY
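Tsg101 binding domain (10 uM final) was mixed with compound and a FITC-labeled PTAP peptide (50 nM final) in HEPES pH 7.5 buffer with NaCl, Tween 20, EDTA and TCEP; fluorescence polarization was read after 20 min at r.t.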
Numbers without * were called inactive; i = inactive; ? = inconclusive; · = not tested or not shown; ! = not active in a repeat; [ ] = remark or other dose. Unless noted, the call rests on the fitted dose curve; in most records, active means well fitted curve in the direction sought with a large enough effect; inconclusive means small, poorly fitted or top-dose-only effect, or another doubt; inactive means no such curve, though single readings can be large; an effect the other way counts as inactive or inconclusive.

SMILES | Akt phos inh | S-ASM inh | ALOX12 inh | Vif-A3G inh | Vif-APOBEC3F blk | TSG101-PTAP inh
CCOc1ccc(C(C#N)N2CCOCC2)cc1OC (stereo unspecified) | i | 1.2% | 0.0% | 3.5% | -6.6% | 0.1%
C=C(C)COc1ccc2c(=O)c(Oc3ccc(C(=O)OC)cc3)coc2c1 | · | · | 20.5% | · | · | ·
CSc1ccc(Cl)c(C(=O)Oc2ccccc2Cc2ccccc2)c1 | · | · | -29.0% | · | · | ·
CCOc1ccc(C(CN2CCOCC2)C(C)=O)cc1OC (stereo unspecified) | i | · | 31.6µM* | ? | · | ·
C=C1CSc2nc(=O)c3c4c(sc3n21)CCC4 | -115.0%* | -1.0% | -11.5% | -0.5% | -5.1% | -7.8%
COc1cccc(N2CCN(C(=O)c3cc4c(s3)CN(C3CCCC3)C4)CC2)c1 | · | · | 238.1% | · | · | ·
COc1ccc(/C=C(/NC(=O)c2ccccc2)c2nc3ccccc3[nH]2)cc1OC | i | -0.4% | 0.0% | -3.3% | 0.0% | -1.0%
CCC(C)Sc1cc(-c2nc3ccc(Cl)cn3c2NC2CCCCC2)ccc1OC (stereo unspecified) | i | 139.9% | 39.8µM*! | -6.7% | -7.5% | 4.6%
Cc1cc(O)c2c(c1O)C(=O)C(O)=C(O)C2=O | · | · | 28.2µM* | · | · | ·
COc1ccc(C2(CNC(=O)/C=C\c3ccco3)CCCC2)cc1OC | i | -1.6% | 44.7µM* | -1.9% | -0.1% | -5.2%
Cc1ccc(Cc2c(-c3ccc(Br)cc3)nc3ccc(Cl)cn23)cc1 | i | · | 35.5µM* | -20.2% | · | ·
Cc1ccc(-c2nc(C=Nc3ccc(O)cc3)c(O)o2)cc1 | i | 15.7% | -8.6% | ? | 25.1µM* | ?
O=C(NC(c1ccccc1)c1ccccc1)c1cc2ccccc2[nH]1 | · | · | -2.4% | · | · | ·
Oc1ccc(/C=N/NC(=S)Nc2cccnc2)c(O)c1O | i | -7.3% | ? | -4.3% | -8.6% | 1.5%
COc1ccc(C(=O)NNc2ccccc2)cc1 | i | · | -11.7% | -2.5% | -6.8% | -0.5%
CNCc1ccncc1 | · | · | 0.327µM* | · | · | ·
N#Cc1ccc(-c2nc3ccc(Cl)cn3c2Cc2cccc(Cl)c2)cc1 | i | · | 35.5µM* | -3.0% | · | ·
CC(OC(=O)/C(C#N)=C/c1ccc(N(C)C)cc1)C(=O)N(C)Cc1ccccc1 (stereo unspecified) | i | ? | 489.8% | ? | 22.4µM* | ?
CCOc1ccc(NC(=O)c2c(NCc3ccc(C)o3)sc3c2CCCCC3)cc1 | · | · | 39.8µM* | -5.2% | ? | ·
Cc1cc(C)nc(SCc2nnc(SCc3ccc([N+](=O)[O-])cc3)n2Cc2ccco2)n1 | i | -1.9% | 3.1% | 0.3% | -9.4% | -3.1%
CCCCOc1cccc(C(=O)NC(=S)Nc2cccc(C(F)(F)F)c2)c1 | i | -6.7% | 31.6µM* | -6.5% | -12.8% | -4.0%
Cc1ccccc1CNC(=O)/C=C\C(=O)O | i | 3.0% | ? | -2.7% | -3.3% | -1.2%
COc1ccc(OC)c2sc(NC(=O)CCSc3ccccc3)nc12 | i | -10.8% | 17.4% | 0.4% | -3.2% | 0.5%
COC(=O)c1ccccc1NC(=S)NC(=O)c1ccc(C)cc1 | i | 3.8% | 35.5µM* | -1.0% | -6.7% | -3.2%
CCOC(=O)c1cn(-c2ccccc2)nc1-c1ccncc1 | -117.6%* | -0.1% | 0.0% | -0.4% | -6.1% | -4.6%
SMILES | Akt phos inh | S-ASM inh | ALOX12 inh | Vif-A3G inh | Vif-APOBEC3F blk | TSG101-PTAP inh
Cc1cccc(OCCC(=O)OCC(=O)c2cc3ccccc3o2)c1 | · | · | 50.1µM* | · | · | ·
Cc1ccc2nc(SCC(=O)Nc3ccc4sc(C)nc4c3)c(C#N)cc2c1 | i | 9.4% | 0.0% | -4.1% | 11.2µM* | -2.6%
Brc1ccc(-c2cc3ccccn3c2)cc1 | · | · | 14.1µM* | · | · | ·
COC(=O)CSc1nnc(CSc2nc(C)cc(C)n2)n1Cc1ccco1 | -96.6%* | 16.1% | 40.5% | -5.0% | · | -2.1%
CN(CC(=O)Nc1c(Cl)cccc1Cl)CC(=O)N1CCCCCC1 | · | · | 2.7% | · | · | ·
CC(C)=C1C(=O)NN(c2ccc(F)c(Cl)c2)C1=O | i | 0.3% | 10µM* | -0.9% | -5.7% | ·
CCCOc1ccc(C(=O)Nc2cccc(NC(=O)c3ccc(Cl)cc3Cl)c2)cc1 | · | · | -14.2% | 12.6µM* | ? | ·
COc1cccc(-c2noc(Nc3ccc(OC)c(OC)c3)n2)c1 | · | · | 2.9% | · | · | ·
CCc1ccccc1NC(=O)CN(C)C(=O)C1CCN(c2cnn(Cc3ccccc3)c(=O)c2)C1 (stereo unspecified) | · | · | 0.0% | · | · | ·
COc1ccc(-c2noc3c2-c2nc(-c4c(F)cccc4F)sc2CC3)cc1 | i | -1.1% | ? | -0.7% | -1.7% | -8.1%
COC(=O)C(N)Cc1ccc(O)c(O)c1 (stereo unspecified) | i | 15.4% | 6.31µM* | 5.9% | -14.8% | -0.7%
S=C1NC(C23CC4CC(CC(C4)C2)C3)=CC(c2ccc3c(c2)OCO3)N1 (stereo unspecified) | i | 4.1% | ? | 0.7% | -6.1% | 4.4%
CCC(C)Sc1cccc(-c2nc3cc(C)ccn3c2NC2CCCCC2)c1 (stereo unspecified) | i | 171.6% | ? | -7.6% | 22.4µM* | -0.7%
CCOc1cc(/C=C/C(=O)c2ccc(Cl)cc2)cc(Cl)c1O | · | · | 7.94µM* | · | · | ·
O=C(O)C(c1c[nH]c2cc(F)ccc12)N1CCN(C(c2ccccc2)c2ccccc2)CC1 (stereo unspecified) | · | · | 17.8µM* | · | · | ·
O=C(O)c1cc(=O)c2cccc(O)c2[nH]1 | · | · | -9.3% | 2.9% | · | ·
CCOc1ccccc1NC(=O)COC(=O)c1oc2ccc(Br)cc2c1C | · | · | 13.4% | · | · | ·
O=C(c1ccccc1)C(CN1CCCCC1)c1ccccc1 (stereo unspecified) | i | 0.7% | 44.7µM* | ? | -6.8% | -4.2%
O=C(/C(=C/c1ccc(Cl)cc1)c1nc2ccccc2[nH]1)c1cccs1 | i | -13.5% | · | ? | 4.0% | 0.0%
COc1ccc(OC)c(C2C=C(C34CC5CC(CC(C5)C3)C4)NC(=S)N2)c1 (stereo unspecified) | i | 1.7% | 31.6µM* | 0.5% | -0.9% | 0.3%
CC(C)OCC(O)CN1CCNCC1 (stereo unspecified) | -115.4%* | 5.4% | ? | -0.5% | 1.1% | -3.3%
Cc1ccsc1C(=O)N1CCC2(CC1)NC(=O)N(c1ccccc1)N2 | · | · | 7.08µM* | · | · | ·
COCCN1CCCCCC(O)c2cc(C(=O)NCCc3c[nH]c4ccccc34)ccc21 (stereo unspecified) | · | · | 18.5% | · | · | ·
